Test results taken from the antibiotic and cytotoxicity screens of Wong et al. (2023).
In all, about 39,000 compounds went through this assay and about 1,500 (3.8%) were called active. For the sample, actives were picked, then their nearest neighbours and some compounds at random.

System: HSkMC (human skeletal muscle cells)
Test: cytotoxicity call (relative viability < 0.9)
Details: 10 µM

Compound	cytotoxicity call
C=CC[C@H](CC(=O)N(CCO)Cc1ccccc1)C(=O)N[C@H](COC(=O)[C@H](CC=C)CC(=O)OC(C)(C)C)Cc1c[nH]c2ccccc12	inactive
C[C@H](CO)N1C[C@H](C)[C@@H](CN(C)S(=O)(=O)c2ccccc2F)Oc2cc(-c3ccncc3)ccc2S1(=O)=O	inactive
CN(C)Cc1cn(CC[C@@H]2CC[C@H](NC(=O)Cc3cccnc3)[C@H](CO)O2)nn1	inactive
CC(C)(C)c1cc(C(=O)NN)no1	inactive
Cc1ccc(S(=O)(=O)N(C)C[C@H]2Oc3ccc(NS(=O)(=O)c4ccc(F)cc4)cc3C(=O)N([C@H](C)CO)C[C@H]2C)cc1	inactive
O=C(NO)c1cccnc1	inactive
CC(C)(C)c1cccc(N)c1	inactive
C=C1C[C@@H]2CC[C@@]34C[C@H]5O[C@H]6[C@@H](O3)[C@H]3O[C@H](CC[C@@H]3O[C@H]6[C@H]5O4)CC(=O)C[C@@H]3[C@@H](OC)[C@@H](C[C@H](O)CN)O[C@H]3C[C@H]3O[C@@H](CC[C@@H]1O2)C[C@@H](C)C3=C	active
C[C@H]1CN([C@@H](C)CO)C(=O)c2cc(NC(=O)Cc3cn(C)c4ccccc34)ccc2O[C@H]1CN(C)Cc1ccc(Oc2ccccc2)cc1	inactive
C[C@@H]1CCCCO[C@@H](CN(C)C(=O)NC2CCCCC2)[C@H](C)CN([C@@H](C)CO)C(=O)c2cc(NC(=O)Nc3ccc(C(F)(F)F)cc3)ccc2O1	inactive
C[C@@H]1CCCCO[C@@H](CN(C)CC2CC2)[C@H](C)CN([C@H](C)CO)C(=O)c2cc(NC(=O)Nc3ccc(C(F)(F)F)cc3)ccc2O1	inactive
Cc1ccc(S(=O)(=O)Nc2ccc3c(c2)C(=O)N([C@H](C)CO)C[C@H](C)[C@H](CN(C)S(=O)(=O)c2ccccc2)O3)cc1	inactive
CCCCCCCCc1ccc(-c2ccc(C(=O)O)cc2)cc1	inactive
C[C@H](CO)N1C[C@H](C)[C@H](CN(C)Cc2ccc(Cl)c(Cl)c2)Oc2ccc(NC(=O)Nc3ccc(F)cc3)cc2CC1=O	active
CC[C@H](C)[C@H]1O[C@]2(CC[C@@H]1C)C[C@@H]1C[C@@H](C/C=C(\C)[C@@H](O[C@H]3C[C@H](OC)[C@@H](O[C@H]4C[C@H](OC)[C@@H](O)[C@H](C)O4)[C@H](C)O3)[C@@H](C)/C=C/C=C3\CO[C@@H]4[C@H](O)C(C)=C[C@@H](C(=O)O1)[C@]34O)O2	active
C[C@H]1CN([C@@H](C)CO)C(=O)c2ccccc2-c2ccccc2CO[C@H]1CN(C)Cc1ccc(Oc2ccccc2)cc1	inactive
Cc1ccc(-c2ccc3c(c2)O[C@@H](CN(C)C(=O)Nc2ccc(C(F)(F)F)cc2)[C@@H](C)CN([C@@H](C)CO)S3(=O)=O)cc1	inactive
C[C@H]1CN([C@@H](C)CO)C(=O)c2cccc(NC(=O)Nc3ccc(C(F)(F)F)cc3)c2O[C@H]1CN(C)C(=O)Nc1ccc(C(F)(F)F)cc1	inactive
COc1ccc(S(=O)(=O)N(C)C[C@@H]2Oc3ccc(NC(=O)Nc4cc(Cl)cc(Cl)c4)cc3CC(=O)N([C@@H](C)CO)C[C@@H]2C)cc1Cl	active
COc1ccc(NC(=O)Nc2ccc3c(c2)C(=O)N([C@H](C)CO)C[C@H](C)[C@@H](CN(C)C(=O)Nc2c(C)noc2C)OCCCC[C@@H](C)O3)cc1	inactive
C[C@@H]1CCCCO[C@H](CN(C)C(=O)Nc2cccc3ccccc23)[C@@H](C)CN([C@@H](C)CO)C(=O)c2cc(NC(=O)c3ccncc3)ccc2O1	active

Compound	cytotoxicity call
C[C@@H]1CN([C@@H](C)CO)C(=O)c2cc(NC(=O)Nc3ccccc3)ccc2O[C@H]1CN(C)C(=O)Nc1ccc(C(F)(F)F)cc1	inactive
COCCOC(=O)N1C(=O)[C@@]2(c3cc(C#CC4(O)CCCCCC4)ccc31)[C@H](C(=O)N1CCCCCCC1)[C@H]1C(=O)O[C@H](c3ccccc3)[C@H](c3ccccc3)N1[C@@H]2c1ccc(OCCO)cc1	inactive
CCCNC(=O)N[C@@H]1C=C[C@@H](CC(=O)N2CCN(C)CC2)O[C@@H]1CO	inactive
C[C@H](CO)N1C[C@H](C)[C@H](CN(C)Cc2ccc(C(F)(F)F)cc2)Oc2ccc(NC(=O)Nc3ccc(C(F)(F)F)cc3)cc2C1=O	active
CCc1ccc(/C=C2\SC(=O)N(CCCCCCNC(=O)c3ccccc3Nc3ccc([N+](=O)[O-])c4nonc34)C2=O)cc1	active
C[C@@H]1CN([C@@H](C)CO)C(=O)Cc2cc(NC(=O)C3CC3)ccc2O[C@H]1CN(C)Cc1ccc2c(c1)OCO2	inactive
Cc1noc(C)c1S(=O)(=O)Nc1ccc2c(c1)C(=O)N([C@@H](C)CO)C[C@H](C)[C@H](CN(C)Cc1ccc(Cl)c(Cl)c1)OCCCC[C@@H](C)O2	inactive
COc1ccc(NC(=O)Nc2ccc3c(c2)C(=O)N([C@@H](C)CO)C[C@@H](C)[C@@H](CN(C)Cc2ccccc2)OCCCC[C@@H](C)O3)cc1	inactive
C[C@@H]1CN([C@H](C)CO)C(=O)CCCn2nncc2CO[C@@H]1CN(C)S(=O)(=O)c1ccc(Oc2ccccc2)cc1	inactive
C[C@@H]1CN([C@H](C)CO)C(=O)c2cc(NC(=O)CCCN(C)C)ccc2O[C@H]1CN(C)S(=O)(=O)c1cn(C)cn1	inactive
N[C@H]1CCCN(c2ncccn2)C1	inactive
C[C@@H]1CN([C@@H](C)CO)C(=O)c2cccc(NC(=O)c3cnccn3)c2O[C@H]1CN(C)S(=O)(=O)c1ccc(Cl)cc1	inactive
COc1ccccc1C(=O)Nc1ccc2c(c1)C(=O)N(C)[C@@H]1CC[C@@H](CC(=O)NCc3ccc(Cl)c(Cl)c3)O[C@@H]1CO2	inactive
C[C@H]1CN([C@@H](C)CO)C(=O)c2cccc(NC(=O)Nc3ccccc3)c2O[C@H]1CN(C)C(=O)Nc1cccc2ccccc12	inactive
Cc1noc(C)c1S(=O)(=O)Nc1ccc2c(c1)C(=O)N([C@@H](C)CO)C[C@H](C)[C@H](CN(C)S(=O)(=O)c1cn(C)cn1)O2	inactive
C[C@H]1CN([C@@H](C)CO)C(=O)c2cc(NC(=O)Nc3ccc(C(F)(F)F)cc3)ccc2O[C@@H]1CN(C)Cc1ccc(C(=O)Nc2ccccc2N)cc1	inactive
C[C@H]1O[C@@H](OC[C@H]2O[C@@H](O[C@H]3CC[C@]4(C)[C@H]5CCC6=C(CC[C@@]7(C(=O)O[C@@H]8O[C@H](CO)[C@@H](O)[C@H](O)[C@H]8O[C@@H]8O[C@H](CO)[C@@H](O)[C@H](O)[C@H]8O)CCC(C)(C)C[C@@H]67)[C@]5(C)CC[C@H]4C3(C)C)[C@H](O)[C@@H](O)[C@@H]2O)[C@H](O)[C@@H](O)[C@@H]1O	inactive
CC(C)(C)c1cc(CCC(=O)OCC(COC(=O)CCc2cc(C(C)(C)C)c(O)c(C(C)(C)C)c2)(COC(=O)CCc2cc(C(C)(C)C)c(O)c(C(C)(C)C)c2)COC(=O)CCc2cc(C(C)(C)C)c(O)c(C(C)(C)C)c2)cc(C(C)(C)C)c1O	inactive
C[C@@H]1CN([C@H](C)CO)C(=O)c2cccc(NC(=O)c3nc4ccccc4s3)c2O[C@H]1CN(C)Cc1ccc(C(F)(F)F)cc1	active
COc1ccc([Si](C)(C)[C@H]2[C@H](CC(=O)N3Cc4ccccc4C[C@H]3CO)O[C@@]3(C(=O)N(Cc4cccc(I)c4)c4ccccc43)[C@@H]2C)cc1	inactive
Cc1noc(C)c1NC(=O)N(C)C[C@H]1OCCCC[C@@H](C)Oc2ccc(NS(=O)(=O)c3ccc(F)cc3)cc2C(=O)N([C@@H](C)CO)C[C@@H]1C	inactive

Compound	cytotoxicity call
O=C(C[C@@H]1CC=CC[C@H](NC(=O)OCC2c3ccccc3-c3ccccc32)C(=O)O[C@H](c2ccccc2)CNC1=O)N[C@@H](CO)Cc1ccccc1	active
CCNC(=O)C[C@@H]1C=C[C@H](NC(=O)C2CC2)[C@@H](CO)O1	inactive
C[C@@H]1CCCCO[C@@H](CN(C)C(=O)c2ccccc2)[C@@H](C)CN([C@@H](C)CO)C(=O)c2cc(NC(=O)Cc3ccccc3)ccc2O1	inactive
C[C@@H]1CN([C@H](C)CO)C(=O)c2cc(C#C[C@@H](C)O)cnc2O[C@@H]1CN(C)C(=O)Nc1ccc(C(F)(F)F)cc1	inactive
C[C@@H]1CN([C@H](C)CO)S(=O)(=O)c2ccc(C#Cc3ccccc3)cc2O[C@@H]1CN(C)S(=O)(=O)c1ccccc1F	inactive
C[C@@H]1CN([C@H](C)CO)C(=O)c2cc(C#CC3(O)CCCC3)cnc2O[C@@H]1CN(C)C(=O)C1CCCCC1	inactive
O=C(C[C@@H]1CC[C@H]2[C@@H](COC[C@@H](O)CN2S(=O)(=O)c2cccc(Cl)c2)O1)NCCCN1CCOCC1	inactive
COc1ccc(S(=O)(=O)Nc2ccc3c(c2)C(=O)N([C@H](C)CO)C[C@H](C)[C@H](CN(C)C(=O)NC2CCCCC2)OCCCC[C@H](C)O3)cc1	inactive
COc1ccc(CN(C)C[C@@H]2OCCCC[C@H](C)Oc3ccc(NS(=O)(=O)c4ccc(F)cc4)cc3C(=O)N([C@@H](C)CO)C[C@@H]2C)cc1	inactive
C[C@H]1[C@@H](O)[C@@H](C)\C=C/C=C\C=C/C=C\C=C/C=C\C=C/[C@@H](O[C@H]2O[C@H](C)[C@@H](O)[C@H](N)[C@@H]2O)C[C@H]2O[C@](O)(C[C@@H](O)C[C@@H](O)[C@@H](O)CC[C@@H](O)C[C@@H](O)CC(=O)O[C@H]1C)C[C@@H](O)[C@@H]2C(=O)O	inactive
COCC(=O)N1CC[C@]2(CC1)CN([C@H](CO)c1c2c2ccc(cc2n1C)OC)C(=O)Nc1ccccc1F	inactive
C[C@@H]1CN([C@@H](C)CO)C(=O)c2cc(NC(=O)Nc3ccc(C(F)(F)F)cc3)ccc2O[C@@H]1CN(C)Cc1ccccc1	active
C[C@@H]1CCCCO[C@@H](CN(C)S(=O)(=O)c2ccc(Cl)cc2)[C@@H](C)CN([C@@H](C)CO)C(=O)c2cc(NC(=O)Nc3cccc4ccccc34)ccc2O1	inactive
C[C@@H]1CN([C@@H](C)CO)C(=O)c2cc(NC(=O)Cc3cn(C)c4ccccc34)ccc2O[C@H]1CN(C)Cc1ccc(Oc2ccccc2)cc1	inactive
CC(C)N1CC[C@@H](CN(C)Cc2ccc(Cl)cc2)Oc2c(NC(=O)c3ccncc3)cccc2C1=O	inactive
C[C@@H]1CN([C@@H](C)CO)C(=O)c2cc(NC(=O)Cc3ccccc3)ccc2O[C@@H](C)CCCCO[C@@H]1CN(C)C(=O)c1ccccc1	inactive
Cc1ccc(S(=O)(=O)N(C)C[C@H]2Oc3ccc(NS(C)(=O)=O)cc3CC(=O)N([C@@H](C)CO)C[C@@H]2C)cc1	inactive
COc1ccc(CCNC(=O)[C@@]2(Sc3ccc(C)cc3)CC(=O)N(C3CCCCC3)[C@@H]2c2ccc(CO)cc2I)cc1	inactive
COc1cc(C)c(C(=O)Oc2cc(C)c(C(=O)O)c(O)c2)c(O)c1	inactive
